From PubChem BioAssay (NCATS)
Inconclusive results are not listed. Active and inactive are the calls of the source. Calls come from the whole dose curve; as a rule, active = well fitted curve in the direction sought with a large enough effect; inconclusive = small, poorly fitted or top-dose-only effect, or another doubt; inactive = no such curve, though single readings can be large; an effect the other way counts as inactive or inconclusive.

Legend:
HaCat = experiment: Cytotoxic Profiling of Annotated Libraries Using Quantitative High-Throughput Screening (AID 1296008); conditions: Five cell lines viability, CellTiter-Glo ATP luminescence, 48-72 h; max response: stronger effect = lower value; note: nearly all actives have a fitted effect of over 60% in size
Outline: (§1)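 Compounds were pin-transferred onto cells and incubated 48 or 72 hr at 37 degree Celsius, 95% humidity. CellTiter-Glo was added, plates sat 10 min at room temperature, then ATP-coupled luminescence was imaged as the viability read-out.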

KB-3-1 = experiment: as above; conditions: Five cell lines viability, CellTiter-Glo ATP luminescence, 48-72 h; max response: stronger effect = lower value
Outline: as §1

NIH3T3 = experiment: as above; conditions: Five cell lines viability, CellTiter-Glo ATP luminescence, 48-72 h; max response: stronger effect = lower value
Outline: as §1

C33A = experiment: Primary qHTS to identify gynecologic anti-cancer compounds using libraries of approved drugs and bioactive compounds (AID 1345084); conditions: Gynecologic cancer cell panel viability, ATPlite luminescence, 48 h; series mostly up to 57.5 µM; note: nearly all actives have a fitted effect of over 55% in size
Outline: (§2)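 Cell viability after 48 h drug treatment, ATPlite luminescence readout; five doses.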

CAOV3 = experiment: as above; conditions: Gynecologic cancer cell panel viability, ATPlite luminescence, 48 h; series mostly up to 57.5 µM
Outline: as §2

CASKI = experiment: as above; conditions: Gynecologic cancer cell panel viability, ATPlite luminescence, 48 h; series mostly up to 57.5 µM
Outline: as §2

Es-2 = experiment: as above; conditions: Gynecologic cancer cell panel viability, ATPlite luminescence, 48 h; series mostly up to 57.5 µM
Outline: as §2

HeLa = experiment: as above; conditions: Gynecologic cancer cell panel viability, ATPlite luminescence, 48 h; series mostly up to 57.5 µM
Outline: as §2

Hek293T = experiment: as above; conditions: Gynecologic cancer cell panel viability, ATPlite luminescence, 48 h, control line for the selectivity index; series mostly up to 57.5 µM
Outline: as §2

JEG-3 = experiment: as above; conditions: Gynecologic cancer cell panel viability, ATPlite luminescence, 48 h; series mostly up to 57.5 µM
Outline: as §2

OV90 = experiment: as above; conditions: Gynecologic cancer cell panel viability, ATPlite luminescence, 48 h; series mostly up to 57.5 µM
Outline: as §2
% is set by controls: 0 for no effect and ±100 for the full control effect.

CC(=O)O[C@@H]1CC(C)=C2[C@H]1[C@H](C)CC[C@H]2/C=C(\C)C(=O)O
inactive: max response (HaCat) -15.4% | max response (KB-3-1) 7.61% | max response (NIH3T3) -9.33% | Potency (C33A) | Potency (CAOV3) | Potency (CASKI) | Potency (Es-2) | Potency (HeLa) | Potency (Hek293T) | Potency (JEG-3) | Potency (OV90)

CC1(C)C=CN2C(=O)C3=CCCN3C(=O)[C@@H]2C[C@@]12Nc1ccccc1C2=O
inactive: max response (HaCat) -4.92% | outcome (KB-3-1) | max response (NIH3T3) -3.89% | Potency (C33A) | Potency (CAOV3) | Potency (CASKI) | Potency (Es-2) | Potency (HeLa) | Potency (Hek293T) | Potency (JEG-3) | Potency (OV90)

CC(C)CCC1(O)C(=O)C(C)(C)C(O[C@@H]2O[C@H](CO)[C@@H](O)[C@H](O)[C@H]2O)C(C)(C)C1O (stereo partly drawn)
inactive: max response (HaCat) -4.8% | max response (KB-3-1) 0.0434% | max response (NIH3T3) -0.747% | Potency (C33A) | Potency (CAOV3) | Potency (CASKI) | Potency (Es-2) | Potency (HeLa) | Potency (Hek293T) | Potency (JEG-3) | Potency (OV90)

COc1cc(C)c(C(=O)O[C@H]2[C@@H](OC(C)=O)[C@H](n3ccc(=O)[nH]c3=O)O[C@@H]2CO)c(OC)c1
inactive: max response (HaCat) -9.32% | max response (KB-3-1) 0.943% | max response (NIH3T3) -14.4% | Potency (C33A) | Potency (CAOV3) | Potency (CASKI) | Potency (Es-2) | Potency (HeLa) | Potency (Hek293T) | Potency (JEG-3) | Potency (OV90)

C1CCC[C@H]2CCCN3CC[C@@H](CCCCCC[C@@H]4CCCN5CC[C@@H](CC1)O[C@@H]45)O[C@@H]23
inactive: max response (HaCat) -0.73% | max response (KB-3-1) 8.9% | max response (NIH3T3) 2.62% | activity change, negative = cytotoxicity (C33A) 6.95% [at 0.155 µM] | activity change, negative = cytotoxicity (CAOV3) 1.15% [at 0.155 µM] | activity change, negative = cytotoxicity (CASKI) -13.7% [at 0.155 µM] | activity change, negative = cytotoxicity (Es-2) 2.67% [at 0.155 µM] | activity change, negative = cytotoxicity (HeLa) 18.4% [at 0.155 µM] | activity change, negative = cytotoxicity (Hek293T) 4.56% [at 0.155 µM] | activity change, negative = cytotoxicity (JEG-3) -9.47% [at 0.155 µM] | activity change, negative = cytotoxicity (OV90) -15.5% [at 0.155 µM]

CCOCc1nc2c(N)nc3ccccc3c2n1CC(C)(C)O
inactive: max response (HaCat) 3.85% | max response (KB-3-1) -7.57% | max response (NIH3T3) -2.04% | Potency (C33A) | Potency (CAOV3) | Potency (CASKI) | Potency (Es-2) | Potency (HeLa) | Potency (Hek293T) | Potency (JEG-3) | Potency (OV90)

C=C1[C@H](OC(C)=O)[C@H]2[C@@H](OC(C)=O)[C@](C)(OC(C)=O)C[C@]2(OC(C)=O)C(=O)[C@H](C)/C=C/C(C)(C)C(=O)[C@H](OC(=O)C(C)CC)[C@H]1OC(C)=O (stereo partly drawn)
inactive: max response (HaCat) -2.99% | outcome (KB-3-1) | max response (NIH3T3) -13.5% | Potency (C33A) | Potency (CAOV3) | Potency (CASKI) | Potency (Es-2) | Potency (HeLa) | Potency (Hek293T) | Potency (JEG-3) | Potency (OV90)

CCCOc1ccc(-c2nc(OC)c3ccccc3n2)cc1
inactive: max response (HaCat) -0.801% | outcome (KB-3-1) | max response (NIH3T3) 1.75% | Potency (C33A) | Potency (CAOV3) | Potency (CASKI) | Potency (Es-2) | Potency (HeLa) | Potency (Hek293T) | Potency (JEG-3) | Potency (OV90)

C=C1C(=O)OC2CC3(C)C(CC12)C(C)=CC(O)C3OC(C)=O (stereo not drawn)
inactive: max response (HaCat) 3.89% | outcome (KB-3-1) | max response (NIH3T3) -1.8% | Potency (C33A) | Potency (CAOV3) | Potency (CASKI) | Potency (Es-2) | Potency (HeLa) | Potency (Hek293T) | Potency (JEG-3) | Potency (OV90)

CC(C)C1=CC2C(CC[C@]2(C)O)[C@](C)(O)CC1 (stereo partly drawn)
inactive: max response (HaCat) 2.33% | outcome (KB-3-1) | max response (NIH3T3) 2.57% | Potency (C33A) | Potency (CAOV3) | Potency (CASKI) | Potency (Es-2) | Potency (HeLa) | Potency (Hek293T) | Potency (JEG-3) | Potency (OV90)

CC/C=C\CC1C(=O)C=CC1(CCCCCCCC(=O)O)OC(C)=O (stereo not drawn)
inactive: max response (HaCat) 3.46% | outcome (KB-3-1) | max response (NIH3T3) 4.26% | Potency (C33A) | Potency (CAOV3) | Potency (CASKI) | Potency (Es-2) | Potency (HeLa) | Potency (Hek293T) | Potency (JEG-3) | Potency (OV90)

O=C(/C=C\c1ccc(O)cc1)N[C@@H](Cc1ccc(O)cc1)C(=O)O
inactive: max response (HaCat) -12.4% | max response (KB-3-1) 1.07% | max response (NIH3T3) -0.22% | Potency (C33A) | Potency (CAOV3) | Potency (CASKI) | Potency (Es-2) | Potency (HeLa) | Potency (Hek293T) | Potency (JEG-3) | Potency (OV90)

O=C1NC(Cc2ccccc2)C(=O)N2CCCC12 (stereo not drawn)
inactive: max response (HaCat) 2.36% | max response (KB-3-1) 9.71% | max response (NIH3T3) -0.863% | Potency (C33A) | Potency (CAOV3) | Potency (CASKI) | Potency (Es-2) | Potency (HeLa) | Potency (Hek293T) | Potency (JEG-3) | Potency (OV90)
